# Experimental data published in article PMC4336329 (PLoS ONE, 2015).
# Screen size: about 310,000 compounds; about 14,000 (4.5%) showed an effect of 50% or more. Effects have a minus sign here. This is one part of a sample in which strong results are shown more often than they occur.
# Target: human ether-à-go-go-related gene (hERG) potassium channel (human, UniProt Q12809)
# Experiment: primary screen, population patch clamp on CHO cells stably expressing hERG; higher = less effect of the substance
# 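Note: peak tail current of the secondary pulse compared with the same well before compound.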
# human ether-à-go-go-related gene (hERG) potassium channel, sequence (Q12809 whole entry, looked up): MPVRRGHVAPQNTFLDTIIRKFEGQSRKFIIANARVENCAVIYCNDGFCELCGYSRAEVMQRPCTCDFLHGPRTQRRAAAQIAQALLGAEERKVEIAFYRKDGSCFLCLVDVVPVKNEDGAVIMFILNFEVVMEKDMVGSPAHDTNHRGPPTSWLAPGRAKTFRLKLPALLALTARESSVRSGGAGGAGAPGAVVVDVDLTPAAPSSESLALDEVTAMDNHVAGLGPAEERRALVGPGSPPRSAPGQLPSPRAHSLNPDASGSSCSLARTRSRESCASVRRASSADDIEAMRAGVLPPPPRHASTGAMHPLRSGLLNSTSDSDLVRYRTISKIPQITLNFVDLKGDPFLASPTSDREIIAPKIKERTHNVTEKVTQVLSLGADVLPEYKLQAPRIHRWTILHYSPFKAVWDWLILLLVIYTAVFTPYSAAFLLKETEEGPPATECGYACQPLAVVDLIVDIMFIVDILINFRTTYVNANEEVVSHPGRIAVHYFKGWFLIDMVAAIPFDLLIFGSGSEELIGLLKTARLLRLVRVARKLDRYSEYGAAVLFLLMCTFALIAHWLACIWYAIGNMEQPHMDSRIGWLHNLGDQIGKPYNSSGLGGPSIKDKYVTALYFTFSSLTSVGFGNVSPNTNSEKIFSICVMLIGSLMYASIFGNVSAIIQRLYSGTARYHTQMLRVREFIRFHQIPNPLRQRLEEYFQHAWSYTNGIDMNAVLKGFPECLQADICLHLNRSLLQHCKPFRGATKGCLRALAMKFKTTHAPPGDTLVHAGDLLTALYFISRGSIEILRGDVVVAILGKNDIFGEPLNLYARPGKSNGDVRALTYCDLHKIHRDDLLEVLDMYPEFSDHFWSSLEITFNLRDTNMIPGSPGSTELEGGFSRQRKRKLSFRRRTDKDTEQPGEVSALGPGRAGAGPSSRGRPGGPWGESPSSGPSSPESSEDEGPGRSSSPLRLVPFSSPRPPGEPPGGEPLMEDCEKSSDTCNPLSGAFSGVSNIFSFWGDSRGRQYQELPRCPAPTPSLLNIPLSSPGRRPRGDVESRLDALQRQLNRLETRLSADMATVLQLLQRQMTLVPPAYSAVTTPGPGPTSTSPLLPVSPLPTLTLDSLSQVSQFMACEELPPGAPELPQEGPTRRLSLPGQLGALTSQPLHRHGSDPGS
row,Structure (SMILES),"hERG current change (%, negative = inhibition) at 10uM [%]"
1,O=C(NC(=S)NCCN1CCOCC1)c1ccc(Cl)cc1,-13.2
2,CCOC(=O)c1nc(Nc2ccc(C(=O)OC)cc2)c2ccccc2n1,0.323
3,C=CCS(=O)(=O)N1CCCC(N(C)CCc2ccc(OC)c(OC)c2)C1 (stereo not drawn),-16.1
4,CC(C)C(=O)NC(=S)/C=C1/N(C)c2ccccc2C1(C)C,-1.42
5,O=C(c1ccoc1)N1CCCC(N2CCN(c3cccc(C(F)(F)F)c3)CC2)C1 (stereo not drawn),-55.5
6,COc1ccc(NC(=O)CN2CCN(c3ccccc3)CC2)cc1,1.85
7,CCC1CSC(Nc2ccc(C(=O)/C=C/c3ccc(OC)c(OC)c3)cc2)=N1 (stereo not drawn),-52.4
8,CCOC(=O)c1ncn2c1[C@@H]1CCNC1C(=O)c1cc(OC)ccc1-2 (stereo partly drawn),-68.4
9,CC(=O)Nc1ccc(N2CCCC2)cc1,6.33
10,CCCc1cc(=O)oc2cc(OCC(=O)NCCCN3CCOCC3)c(Cl)cc12,-73
11,CN1CCN(C(=O)/C(=C/c2ccccc2F)NC(=O)c2ccccc2)CC1,-29.2
12,Cn1cccc1CC(=O)NNC(=S)NC(=O)c1ccccc1Br,13.1
13,CCNc1ccc(C(=O)OCC)cc1NC(=O)c1cc(S(=O)(=O)N2CCOCC2)ccc1C,-10.9
14,CCN(CC)C(=S)Sc1c(-c2ccccc2)c2cc(Cl)ccc2[nH]c1=O,5.42
15,CCOC(=O)c1ccc(NS(=O)(=O)c2c(C)[nH]c(C)c2C(=O)N2CCCCC2)cc1,7.73
16,Cl.OC(c1ccccc1)(C1CCCCC1)C(CN1CCOCC1)c1ccccc1 (stereo not drawn),-12.5
17,CCn1c(Cc2ccccc2)nnc1SCC(=O)Nc1nc(C)c(C)s1,9.3
18,CN1C(=O)N(C)C(=O)C2(Cc3cc([N+](=O)[O-])ccc3N3CCN(C(=O)c4ccccc4)CC32)C1=O (stereo not drawn),-65
19,O=C(N/C(=C/c1ccco1)C(=O)N1CCCCCC1)c1ccccc1,13.2
20,Brc1cccc(OCCCCN2CCCCC2)c1.O=C(O)C(=O)O,-68.9
21,Cc1ccc(C(=O)N/C(=C\c2ccc(-c3cc(Cl)ccc3Cl)o2)C(=O)NCc2cccnc2)cc1,2.81
22,CCC(C)NC(=O)C1c2ccccc2C(=O)N1Cc1cc(OC)ccc1OC (stereo not drawn),9.25

row,Structure (SMILES),"hERG current change (%, negative = inhibition) at 10uM [%]"
1,O=C(CCl)N=c1sccn1Cc1ccccc1Cl,-5.61
2,CCC(CC)c1nnc(NC(=O)c2cccnc2SC)s1,15.4
3,CCN1CCN(S(=O)(=O)c2ccc3c(c2)NC(=O)CS3)CC1,19.9
4,COc1ccc(-c2ccc(C#N)c(SCC(=O)OCc3ccccc3)n2)cc1OC,-2.31
5,CN(c1ccc(OCC(=O)OCC(=O)NCc2ccco2)cc1)S(=O)(=O)c1ccc2ccccc2c1,2.22
6,O=C(NCCC(=O)N1CCN(c2cccc(Cl)c2)CC1)c1ccc(Br)cc1,-55
7,CCOC(=O)C1CCN(C(=O)C2CCN(S(=O)(=O)N3CCCC3)CC2)CC1,-64.9
8,Cc1ccc(/C=C(/NC(=O)c2ccccc2)C(=O)NCCc2c[nH]c3ccccc23)o1,-21.3
9,COc1ccc(/C=N/NC(=O)CCn2c3ccccc3c3ccccc32)cc1O,5.18
10,COc1ccc(CNC(=O)c2cc3c(=O)n4ccccc4nc3n(CC3CCCO3)c2=N)cc1 (stereo not drawn),-72.5
11,CN1CCN(C(=O)CN(C)S(=O)(=O)c2ccc(F)cc2)CC1,16.8
12,CCc1ccccc1NC(=O)CN1CCN(C(=O)CNC(=O)c2ccccc2F)CC1,-13.5
13,CC(C)CN1C2CCCC1CC(NC(=O)c1ccc([N+](=O)[O-])cc1)C2 (stereo not drawn),-78.3
14,CC(C)c1ccc(OCc2ccc(C(=O)NN3CCN(C)CC3)o2)cc1,-31.7
15,O=C(NCC(c1cccs1)N1CCOCC1)c1cc(-c2ccc(F)cc2)nc2ccccc12 (stereo not drawn),-55.9
16,COCCN(C(=O)COC(=O)c1nc(Cl)ccc1Cl)c1c(N)n(Cc2ccccc2)c(=O)[nH]c1=O,20.3
17,CC1CCOC2(O1)C(=O)Nc1ccccc12 (stereo not drawn),16.1
18,CN1CCN(C(=O)/C(=C/c2ccc(N(C)C)cc2)NC(=O)c2ccccc2)CC1,-17.5
19,Cc1cccc(N(CC(=O)NC2CCCCC2)C(=O)c2ccc(C)s2)c1,-24.7
20,CN1CCC(=O)N(CCSc2ccccc2)CC1,-3.36
21,CN(C)C(=O)c1nc2ccc(Cl)cn2c1CN1CCCC(OCc2cccnc2)C1 (stereo not drawn),-57.9
22,COC(=O)c1ccccc1NC(=O)c1ccc(COc2cccc3ccccc23)o1,0.342

row,Structure (SMILES),"hERG current change (%, negative = inhibition) at 10uM [%]"
1,O=C(CCCN1C(=O)C(c2ccccc2)Oc2cccnc21)Nc1cccc(F)c1 (stereo not drawn),-50.2
2,CCC1=NC(c2ccccc2OC)N(O)C1(C)C (stereo not drawn),15.9
3,CCN1C(Nc2ccccc2)=NC[C@@H]1Cc1ccccc1,-26
4,O=C1CC(N(Cc2cccs2)C(=O)Nc2ccccc2)C(=O)N1c1ccc(Cl)cc1 (stereo not drawn),-22.6
5,CCOC(=O)C1CCN(C(=O)CCNS(=O)(=O)c2ccc3c(c2)CCN3C(=O)CC)CC1,7.82
6,O=[N+]([O-])c1ccc(-c2c(O)c3ccccc3c3nc4ccccc4nc23)cc1,18
7,CCc1ccc2[nH]c(C(=O)Nc3ccc4c(c3)OCO4)cc2c1,18.8
8,O=S(=O)(NCc1ccco1)c1cccc2cccnc12,-22.3
9,C=CCn1c(SCC(=O)N2CCOCC2)nnc1C(C)NC(=O)c1ccccc1 (stereo not drawn),13.4
10,Cc1ccc(CN2CCN(Cc3ccc(OCCO)cc3)CC2CCO)o1 (stereo not drawn),1.29
11,N#CCCn1[nH]c(-c2ccccc2)cc1=O,5.16
12,COc1cccc(CNC(=O)CCC2CCCN(Cc3ccc(OC(F)F)cc3)C2)c1 (stereo not drawn),-76.6
13,O=C(C1=C[C@H](c2ccc3c(c2)OCO3)C[C@H](OCCCCO)O1)N1CCN(Cc2ccc3c(c2)OCO3)CC1,-69.1
14,Cc1ccc(C(=O)C2CN3CCC2CC3)cc1.Cl (stereo not drawn),-37.4
15,Cc1c(C)n(CCc2ccccc2)c2ncnc(NCCCN(C)C)c12,-58
16,c1ccc2c(c1)nc(Nc1ccc(N3CCCCC3)cc1)c1nncn12,-13.8
17,O=[N+]([O-])c1ccc(N/N=C/c2cccc(O)c2O)c(S(=O)(=O)N2CCOCC2)c1,-5.8
18,C=CCc1cc(OC)ccc1OCC(O)CN1CCN(c2ccc(OC)cc2)CC1 (stereo not drawn),-59.7
19,NC(=O)CC1Nc2cccc3cccc(c23)NC1=O (stereo not drawn),8.93
20,COc1ccc(CCNS(=O)(=O)c2ccc(Br)s2)cc1,-5.73
21,CCCNC(=O)CS(=O)(=O)Cc1nc(-c2cccc(OC)c2)oc1C,-70
22,CC(C)CC(NC(N)=O)C(=O)NCCc1ccc(Cl)cc1Cl (stereo not drawn),3.07

row,Structure (SMILES),"hERG current change (%, negative = inhibition) at 10uM [%]"
1,COc1ccc(-c2c(C)oc3c(CN4CCCCC4C)c(O)ccc3c2=O)cc1 (stereo not drawn),-16.6
2,O=C(NN1C(=O)c2ccccc2NC1c1ccco1)c1ccc(Br)cc1 (stereo not drawn),-76.6
3,COc1ccc(-c2nn3c(C4CCCCC4)nnc3s2)cc1OC,-15.2
4,CNC(=S)NNC(=O)c1ccc(N(C)C)cc1,0.516
5,COc1ccc(-n2nnc3c(SCC(=O)N4CCCc5ccccc54)ncnc32)cc1,13.6
6,O=C(Nc1cccc(F)c1)c1cc(S(=O)(=O)NCCC2=CCCCC2)ccc1F,17.4
7,O=C(/C=C/C=C/c1ccc2c(c1)OCO2)N1CCCCC1,-8.23
8,CN1CCN(c2ccc(NC(=O)Oc3ccccc3)cc2)CC1,17.4
9,CC(C)=CCN1CCN(CCCc2ccccc2)CC1CCO (stereo not drawn),-26.8
10,C/C(=N/OC(=O)c1c(F)cccc1F)c1nccs1,3.34
11,CCS(=O)(=O)C1=NSC2=NC(=O)/C(=C\c3ccc(OC(=O)c4ccco4)c(OC)c3)C(=N)N21,8.51
12,COc1ccc([N+](=O)[O-])cc1NC(=O)c1cncc(Br)c1,-12.2
13,Cc1ccc2[nH]c(=O)c(CN(CCCN(C)C)C(=O)Nc3ccc(Cl)cc3)cc2c1,-66.1
14,CCCCCCNS(=O)(=O)c1ccc(NC(=O)C2CCCO2)cc1 (stereo not drawn),-21.8
15,COc1ccc(C(=O)Oc2cc(C)[nH]c(=O)c2[N+](=O)[O-])c(OC)c1,11.9
16,C[C@]12CC[C@H]3[C@@H](CC[C@]4(O)C[C@@H](O)CC[C@]34C=O)[C@@]1(O)CC[C@@H]2C1=CC(=O)OC1,14
17,O=C(C1=C[C@@H](c2ccc3c(c2)OCO3)C[C@@H](OCCCCO)O1)N1CCN(Cc2ccc3c(c2)OCO3)CC1,-65.9
18,CCN(CC(=O)NCc1ccc(Cl)cc1)C(=O)c1cc(S(=O)(=O)NCc2ccccc2)ccc1C,-25.6
19,COc1ccc(CC(=O)N2CCc3ccccc3C2)cc1,3.67
20,CC1(C)CC(N2CCCC2)=CC(=[N+]2CCCCCC2)C1.[I-],-8.68
21,Cc1nc(Nc2ccc(Cl)cc2)c2oc3ccccc3c2n1,3.95
